# ± gives the standard deviation of the averaged measurements.
# Legend:
# Experiment in all cases: promoter activity interaction Z-score (Lux/OD deviation from empty-vector control); higher = stronger promoter induction by the compound
# [1] = test system: E. coli BW25113 acrABp lux reporter
# How it was run: (§1)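 Every compound was given at four 1:2 dilutions, in biological duplicates, to E. coli BW25113 carrying low-copy luxCDABE promoter reporters in wild-type or single-gene deletion backgrounds. Growth in 40 µl LB Lennox in 384-well plates at 37°C was followed by OD600 and luminescence readings every 30 min for 12 h, integrated over 0–8 h for wild type and 1–9 h for deletion strains, with wells below 10% of the median growth value excluded. Scores are Z-transformed residuals of growth-normalised luminescence fitted against a control.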
# [2] = test system: E. coli BW25113 marRABp lux reporter
# How it was run: as §1
# [3] = test system: E. coli BW25113 micFp lux reporter
# How it was run: as §1
# [4] = test system: E. coli BW25113 ompFp lux reporter
# How it was run: as §1
# [5] = test system: E. coli BW25113 robp lux reporter
# How it was run: as §1
# [6] = test system: E. coli BW25113 soxSp lux reporter
# How it was run: as §1
# [7] = test system: E. coli BW25113 tolCp lux reporter
# How it was run: as §1
# [8] = 1329.2 µg/ml, genetic background: wild type
# [9] = 1329.2 µg/ml, genetic background: ΔmarA
# [10] = 1329.2 µg/ml, genetic background: Δrob
# [11] = 1329.2 µg/ml, genetic background: ΔsoxS
# [12] = 2658.5 µg/ml, genetic background: wild type
# [13] = 2658.5 µg/ml, genetic background: ΔmarA
# [14] = 2658.5 µg/ml, genetic background: Δrob
# [15] = 2658.5 µg/ml, genetic background: ΔsoxS
# [16] = 5317 µg/ml, genetic background: wild type
# [17] = 5317 µg/ml, genetic background: ΔmarA
# [18] = 5317 µg/ml, genetic background: Δrob
# [19] = 5317 µg/ml, genetic background: ΔsoxS
# [20] = 10634 µg/ml, genetic background: wild type
# [21] = 10634 µg/ml, genetic background: ΔmarA
# [22] = 10634 µg/ml, genetic background: ΔsoxS
smiles,measurement,setting,value
CCN(CC)CCOC(=O)c1ccc(N)cc1 [Procaine],promoter activity interaction Z-score,[1]; [8],-0.662 ± 0.28
same,promoter activity interaction Z-score,[1]; [9],-0.602 ± 0.28
same,promoter activity interaction Z-score,[1]; [10],-0.872 ± 0.16
same,promoter activity interaction Z-score,[1]; [11],-0.805 ± 0.27
same,promoter activity interaction Z-score,[1]; [12],-0.675 ± 0.27
same,promoter activity interaction Z-score,[1]; [13],-0.191 ± 0.011
same,promoter activity interaction Z-score,[1]; [14],-0.754 ± 0.019
same,promoter activity interaction Z-score,[1]; [15],-0.807 ± 0.058
same,promoter activity interaction Z-score,[1]; [16],-0.798 ± 0.5
same,promoter activity interaction Z-score,[1]; [17],0.353 ± 0.5
same,promoter activity interaction Z-score,[1]; [18],-0.739 ± 0.25
same,promoter activity interaction Z-score,[1]; [19],-1.88 ± 0.78
same,promoter activity interaction Z-score,[1]; [20],-0.735 ± 0.28
same,promoter activity interaction Z-score,[1]; [21],-0.543 ± 0.93
same,promoter activity interaction Z-score,[1]; [22],-1.22 ± 0.13
same,promoter activity interaction Z-score,[2]; [8],0.474 ± 0.19
same,promoter activity interaction Z-score,[2]; [9],1.13 ± 0.098
same,promoter activity interaction Z-score,[2]; [10],-0.044 ± 0.24
same,promoter activity interaction Z-score,[2]; [11],0.558 ± 0.086
same,promoter activity interaction Z-score,[2]; [12],0.562 ± 0.12
same,promoter activity interaction Z-score,[2]; [13],1.42 ± 0.24
same,promoter activity interaction Z-score,[2]; [14],-0.0229 ± 0.4
same,promoter activity interaction Z-score,[2]; [15],0.555 ± 0.11
same,promoter activity interaction Z-score,[2]; [16],0.94 ± 0.094
same,promoter activity interaction Z-score,[2]; [17],2.128 ± 0.015
same,promoter activity interaction Z-score,[2]; [18],0.0444 ± 0.17
same,promoter activity interaction Z-score,[2]; [19],0.444 ± 0.23
same,promoter activity interaction Z-score,[2]; [20],1.63 ± 0.15
same,promoter activity interaction Z-score,[2]; [21],2.15 ± 0.55
same,promoter activity interaction Z-score,[2]; [22],2.04 ± 0.25
same,promoter activity interaction Z-score,[3]; [8],0.885 ± 0.053
same,promoter activity interaction Z-score,[3]; [9],0.505 ± 0.026
same,promoter activity interaction Z-score,[3]; [10],0.103 ± 0.024
same,promoter activity interaction Z-score,[3]; [11],1.88 ± 0.031
same,promoter activity interaction Z-score,[3]; [12],1.93 ± 1.1
same,promoter activity interaction Z-score,[3]; [13],0.738 ± 0.027
same,promoter activity interaction Z-score,[3]; [14],0.206 ± 0.083
same,promoter activity interaction Z-score,[3]; [15],3.42 ± 0.14
same,promoter activity interaction Z-score,[3]; [16],2.99 ± 1
same,promoter activity interaction Z-score,[3]; [17],0.535 ± 0.11
same,promoter activity interaction Z-score,[3]; [18],0.692 ± 0.16
same,promoter activity interaction Z-score,[3]; [19],3.95 ± 0.25
same,promoter activity interaction Z-score,[3]; [20],4.96 ± 1.1
same,promoter activity interaction Z-score,[3]; [21],0.433 ± 0.12
same,promoter activity interaction Z-score,[3]; [22],1.99 ± 0.39
same,promoter activity interaction Z-score,[4]; [8],-1.52 ± 0.52
same,promoter activity interaction Z-score,[4]; [9],-1.23 ± 0.023
same,promoter activity interaction Z-score,[4]; [10],-1 ± 0.25
same,promoter activity interaction Z-score,[4]; [11],-1.06 ± 0.18
same,promoter activity interaction Z-score,[4]; [12],-1.95 ± 0.51
same,promoter activity interaction Z-score,[4]; [13],-1.57 ± 0.11
same,promoter activity interaction Z-score,[4]; [14],-1.23 ± 0.6
same,promoter activity interaction Z-score,[4]; [15],-2.1 ± 0.11
same,promoter activity interaction Z-score,[4]; [16],-2.79 ± 0.89
same,promoter activity interaction Z-score,[4]; [17],-2.57 ± 0.088
same,promoter activity interaction Z-score,[4]; [18],-2.71 ± 0.78
same,promoter activity interaction Z-score,[4]; [19],-3.43 ± 0.31
same,promoter activity interaction Z-score,[4]; [20],-3.06 ± 0.97
same,promoter activity interaction Z-score,[4]; [21],-3.26 ± 0.22
same,promoter activity interaction Z-score,[4]; [22],-2.71 ± 0.13
same,promoter activity interaction Z-score,[5]; [8],-0.965 ± 0.38
same,promoter activity interaction Z-score,[5]; [9],-0.355 ± 0.47
same,promoter activity interaction Z-score,[5]; [10],-0.376 ± 0.3
same,promoter activity interaction Z-score,[5]; [11],-0.451 ± 0.9
same,promoter activity interaction Z-score,[5]; [12],-0.714 ± 0.31
same,promoter activity interaction Z-score,[5]; [13],-0.386 ± 0.2
same,promoter activity interaction Z-score,[5]; [14],-0.635 ± 0.58
same,promoter activity interaction Z-score,[5]; [15],-1.84 ± 0.3
same,promoter activity interaction Z-score,[5]; [16],-0.969 ± 0.17
same,promoter activity interaction Z-score,[5]; [17],-0.0415 ± 0.013
same,promoter activity interaction Z-score,[5]; [18],-1.1 ± 0.3
same,promoter activity interaction Z-score,[5]; [19],-1.99 ± 0.064
same,promoter activity interaction Z-score,[5]; [20],-0.708 ± 0.78
same,promoter activity interaction Z-score,[5]; [21],-0.129 ± 0.82
same,promoter activity interaction Z-score,[5]; [22],-0.881 ± 1.3
same,promoter activity interaction Z-score,[6]; [8],0.403 ± 0.099
same,promoter activity interaction Z-score,[6]; [9],0.609 ± 0.067
same,promoter activity interaction Z-score,[6]; [10],0.838 ± 0.31
same,promoter activity interaction Z-score,[6]; [11],0.324 ± 0.23
same,promoter activity interaction Z-score,[6]; [12],0.281 ± 0.23
same,promoter activity interaction Z-score,[6]; [13],1.06 ± 0.17
same,promoter activity interaction Z-score,[6]; [14],1.61 ± 0.96
same,promoter activity interaction Z-score,[6]; [15],0.224 ± 0.071
same,promoter activity interaction Z-score,[6]; [16],0.719 ± 0.53
same,promoter activity interaction Z-score,[6]; [17],1.68 ± 0.037
same,promoter activity interaction Z-score,[6]; [18],1.63 ± 0.81
same,promoter activity interaction Z-score,[6]; [19],0.114 ± 0.72
same,promoter activity interaction Z-score,[6]; [20],0.878 ± 0.58
same,promoter activity interaction Z-score,[6]; [21],1.37 ± 0.74
same,promoter activity interaction Z-score,[6]; [22],-0.539 ± 1.1
same,promoter activity interaction Z-score,[7]; [8],0.541 ± 0.79
same,promoter activity interaction Z-score,[7]; [9],-0.042 ± 0.17
same,promoter activity interaction Z-score,[7]; [10],0.413 ± 1.2
same,promoter activity interaction Z-score,[7]; [11],-0.32 ± 1.4
same,promoter activity interaction Z-score,[7]; [12],0.257 ± 0.23
same,promoter activity interaction Z-score,[7]; [13],-0.2 ± 0.34
same,promoter activity interaction Z-score,[7]; [14],0.54 ± 1.8
same,promoter activity interaction Z-score,[7]; [15],-0.137 ± 0.1
same,promoter activity interaction Z-score,[7]; [16],-1.14 ± 0.3
same,promoter activity interaction Z-score,[7]; [17],-0.284 ± 0.59
same,promoter activity interaction Z-score,[7]; [18],-0.2 ± 0.18
same,promoter activity interaction Z-score,[7]; [19],0.786 ± 1
same,promoter activity interaction Z-score,[7]; [20],2.42 ± 2.2
same,promoter activity interaction Z-score,[7]; [21],1.73 ± 2.4
same,promoter activity interaction Z-score,[7]; [22],0.696
